# According to the supplement of paper PMC10849652:
# Of roughly 7,900 targets only a part is listed; those with a hit were picked by preference. About 0.6% of all pairs of compound and target were hits. A number with no mark means an inactive call.
# What was measured:
# Assay in all cases: log2 fold change, soluble protein after heating vs DMSO (PISA); higher = thermal stabilisation; K562 cells, 10 uM, 30 min; active = over 0.2 and 3.5 SD of the protein, either way, in both replicates (recomputed)
# [1] = compound: CS(=O)(=O)c1ccc(-c2cnc(N)c(C(=O)Nc3ccccc3)n2)cc1
# How it was run: (§1)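 Soluble protein was quantified by TMTpro 16plex LC-MS/MS after channel sums were equalised. It was obtained as the supernatant after 21,000xg for 90 min from pooled aliquots of K562 cells (2×10^6 cells/mL, 10 μM compound, 30 min) heated for 3 min across 48°C-58°C and extracted in PBS with 0.5% NP-40 at 4°C. Thermal stability values are relative to control samples and come from duplicates. They are given as log2 fold changes.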
# crizotinib = compound: C[C@@H](Oc1cc(-c2cnn(C3CCNCC3)c2)cnc1N)c1c(Cl)ccc(F)c1Cl [crizotinib]
# How it was run: as §1
# [2] = compound: C[C@@H]1COCCN1C2=NC(=NC(=C2)C3(CC3)S(=O)(=O)C)C4=C5C=CNC5=CC=C4
# How it was run: as §1
# [3] = compound: C[C@H](C1=CC=C(C=C1)C(=O)NC2=C3C=CNC3=NC=C2)N
# How it was run: as §1
# duvelisib = compound: C[C@H](Nc1ncnc2nc[nH]c12)c1cc2cccc(Cl)c2c(=O)n1-c1ccccc1 [duvelisib]
# How it was run: as §1
# gandotinib = compound: Cc1cc(Nc2cc(CN3CCOCC3)c3nc(C)c(Cc4ccc(Cl)cc4F)n3n2)n[nH]1 [gandotinib]
# How it was run: as §1
# tozasertib = compound: Cc1cc(Nc2cc(N3CCN(C)CC3)nc(Sc3ccc(NC(=O)C4CC4)cc3)n2)n[nH]1 [tozasertib]
# How it was run: as §1
# [4] = compound: Cc1cc(SCc2sc(-c3ccc(C(F)(F)F)cc3)nc2C)ccc1OCC(=O)O
# How it was run: as §1
# doramapimod = compound: Cc1ccc(-n2nc(C(C)(C)C)cc2NC(=O)Nc2ccc(OCCN3CCOCC3)c3ccccc23)cc1 [doramapimod]
# How it was run: as §1
# ispinesib = compound: Cc1ccc(C(=O)N(CCCN)[C@@H](c2nc3cc(Cl)ccc3c(=O)n2Cc2ccccc2)C(C)C)cc1 [ispinesib]
# How it was run: as §1
# Sequence of UniProt O00291 (O00291 whole entry, looked up): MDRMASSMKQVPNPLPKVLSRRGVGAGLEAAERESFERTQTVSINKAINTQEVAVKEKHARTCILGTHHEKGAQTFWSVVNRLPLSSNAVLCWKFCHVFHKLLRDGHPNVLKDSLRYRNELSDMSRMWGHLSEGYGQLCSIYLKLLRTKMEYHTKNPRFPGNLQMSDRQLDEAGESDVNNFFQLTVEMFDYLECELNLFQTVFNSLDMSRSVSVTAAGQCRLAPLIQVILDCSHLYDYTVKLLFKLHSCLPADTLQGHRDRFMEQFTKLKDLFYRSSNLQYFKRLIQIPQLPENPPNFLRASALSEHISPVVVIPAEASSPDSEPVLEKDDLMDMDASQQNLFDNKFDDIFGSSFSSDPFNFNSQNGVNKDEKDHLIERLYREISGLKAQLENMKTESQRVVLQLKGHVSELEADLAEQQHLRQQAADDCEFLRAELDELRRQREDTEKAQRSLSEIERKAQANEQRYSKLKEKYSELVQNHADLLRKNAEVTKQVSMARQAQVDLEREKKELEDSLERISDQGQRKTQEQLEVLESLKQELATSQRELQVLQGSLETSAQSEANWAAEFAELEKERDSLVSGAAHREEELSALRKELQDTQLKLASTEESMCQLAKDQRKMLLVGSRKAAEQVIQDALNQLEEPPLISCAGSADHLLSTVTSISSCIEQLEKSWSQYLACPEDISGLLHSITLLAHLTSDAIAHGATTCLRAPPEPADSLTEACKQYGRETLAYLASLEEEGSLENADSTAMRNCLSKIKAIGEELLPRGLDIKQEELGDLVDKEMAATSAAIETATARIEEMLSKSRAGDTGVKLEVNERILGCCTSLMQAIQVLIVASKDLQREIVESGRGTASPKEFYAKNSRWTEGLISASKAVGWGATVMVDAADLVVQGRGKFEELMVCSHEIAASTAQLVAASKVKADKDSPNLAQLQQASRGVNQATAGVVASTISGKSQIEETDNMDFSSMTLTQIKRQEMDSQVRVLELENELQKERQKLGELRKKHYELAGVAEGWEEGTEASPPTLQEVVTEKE
# Sequence of UniProt P49356 (P49356 whole entry, looked up): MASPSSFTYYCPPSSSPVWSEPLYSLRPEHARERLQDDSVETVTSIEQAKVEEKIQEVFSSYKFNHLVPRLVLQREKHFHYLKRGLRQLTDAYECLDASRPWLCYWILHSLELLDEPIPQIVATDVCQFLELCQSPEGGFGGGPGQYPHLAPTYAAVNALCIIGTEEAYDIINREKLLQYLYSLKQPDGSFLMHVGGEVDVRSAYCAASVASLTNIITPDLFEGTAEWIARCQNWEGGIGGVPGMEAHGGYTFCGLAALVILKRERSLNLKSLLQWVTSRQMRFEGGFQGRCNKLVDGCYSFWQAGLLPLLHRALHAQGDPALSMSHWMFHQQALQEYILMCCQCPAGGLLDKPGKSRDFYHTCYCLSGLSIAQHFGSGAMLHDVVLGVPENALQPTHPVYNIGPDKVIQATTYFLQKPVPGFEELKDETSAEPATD
# Sequence of UniProt P55795 (P55795 whole entry, looked up): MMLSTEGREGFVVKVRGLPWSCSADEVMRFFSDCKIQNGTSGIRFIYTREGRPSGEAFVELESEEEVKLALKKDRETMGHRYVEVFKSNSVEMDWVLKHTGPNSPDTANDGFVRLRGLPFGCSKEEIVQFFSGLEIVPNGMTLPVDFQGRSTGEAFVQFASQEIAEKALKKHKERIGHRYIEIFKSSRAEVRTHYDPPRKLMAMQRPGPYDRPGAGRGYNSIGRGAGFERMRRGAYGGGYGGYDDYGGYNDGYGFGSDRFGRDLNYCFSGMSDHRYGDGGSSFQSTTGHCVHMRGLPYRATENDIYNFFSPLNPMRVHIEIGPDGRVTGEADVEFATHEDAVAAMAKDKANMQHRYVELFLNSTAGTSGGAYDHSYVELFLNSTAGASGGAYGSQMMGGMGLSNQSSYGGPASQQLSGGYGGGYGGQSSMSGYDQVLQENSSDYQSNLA
# Sequence of UniProt O94925 (O94925 whole entry, looked up): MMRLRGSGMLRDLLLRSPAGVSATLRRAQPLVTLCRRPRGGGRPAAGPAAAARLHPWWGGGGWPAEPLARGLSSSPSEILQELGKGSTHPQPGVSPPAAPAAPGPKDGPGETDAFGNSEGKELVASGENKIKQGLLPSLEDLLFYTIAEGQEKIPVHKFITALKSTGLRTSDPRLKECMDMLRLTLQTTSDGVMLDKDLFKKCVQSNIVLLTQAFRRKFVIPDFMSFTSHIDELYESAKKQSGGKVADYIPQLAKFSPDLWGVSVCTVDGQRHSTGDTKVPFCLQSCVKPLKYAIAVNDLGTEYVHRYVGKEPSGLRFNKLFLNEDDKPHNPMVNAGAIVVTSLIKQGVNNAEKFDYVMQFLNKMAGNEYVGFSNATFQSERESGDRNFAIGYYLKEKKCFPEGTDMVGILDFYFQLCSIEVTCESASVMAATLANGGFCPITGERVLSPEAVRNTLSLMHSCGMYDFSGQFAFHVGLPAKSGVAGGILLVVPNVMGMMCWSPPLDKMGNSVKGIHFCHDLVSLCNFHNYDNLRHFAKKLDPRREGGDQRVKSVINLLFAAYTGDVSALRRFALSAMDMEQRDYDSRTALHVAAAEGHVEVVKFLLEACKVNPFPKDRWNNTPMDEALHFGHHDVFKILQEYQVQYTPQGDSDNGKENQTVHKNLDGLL
# Sequence of UniProt Q06546 (Q06546 whole entry, looked up): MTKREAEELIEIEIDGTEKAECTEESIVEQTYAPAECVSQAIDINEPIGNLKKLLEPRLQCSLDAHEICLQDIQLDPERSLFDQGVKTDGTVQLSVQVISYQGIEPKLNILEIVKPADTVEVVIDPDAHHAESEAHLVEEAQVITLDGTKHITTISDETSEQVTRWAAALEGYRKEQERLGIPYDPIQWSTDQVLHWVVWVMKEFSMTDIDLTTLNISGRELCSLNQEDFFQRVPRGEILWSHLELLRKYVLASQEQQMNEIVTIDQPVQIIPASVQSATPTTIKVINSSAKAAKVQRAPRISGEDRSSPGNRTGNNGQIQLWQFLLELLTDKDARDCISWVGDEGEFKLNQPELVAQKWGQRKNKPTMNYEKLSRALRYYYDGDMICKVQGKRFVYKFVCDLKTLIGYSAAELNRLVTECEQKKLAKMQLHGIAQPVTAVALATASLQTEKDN
# Sequence of UniProt P11142 (P11142 whole entry, looked up): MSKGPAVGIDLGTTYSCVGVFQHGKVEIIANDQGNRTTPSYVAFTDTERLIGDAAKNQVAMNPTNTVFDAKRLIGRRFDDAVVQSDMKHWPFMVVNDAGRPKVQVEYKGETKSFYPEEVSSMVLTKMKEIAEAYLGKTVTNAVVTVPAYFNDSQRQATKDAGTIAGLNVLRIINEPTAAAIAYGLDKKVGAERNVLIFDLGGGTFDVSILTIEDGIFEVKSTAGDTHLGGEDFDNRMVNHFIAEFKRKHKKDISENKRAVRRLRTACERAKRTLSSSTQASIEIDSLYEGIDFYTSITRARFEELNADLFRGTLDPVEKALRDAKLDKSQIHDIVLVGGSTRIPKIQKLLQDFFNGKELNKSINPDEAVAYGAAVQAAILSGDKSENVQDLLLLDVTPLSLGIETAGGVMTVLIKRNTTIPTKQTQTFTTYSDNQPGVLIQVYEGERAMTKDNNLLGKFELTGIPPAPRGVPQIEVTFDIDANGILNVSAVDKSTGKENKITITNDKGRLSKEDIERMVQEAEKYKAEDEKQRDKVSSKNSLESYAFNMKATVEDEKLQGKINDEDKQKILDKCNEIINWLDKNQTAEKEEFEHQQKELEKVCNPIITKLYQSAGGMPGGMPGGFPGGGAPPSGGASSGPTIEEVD
# Sequence of UniProt P55084 (P55084 whole entry, looked up): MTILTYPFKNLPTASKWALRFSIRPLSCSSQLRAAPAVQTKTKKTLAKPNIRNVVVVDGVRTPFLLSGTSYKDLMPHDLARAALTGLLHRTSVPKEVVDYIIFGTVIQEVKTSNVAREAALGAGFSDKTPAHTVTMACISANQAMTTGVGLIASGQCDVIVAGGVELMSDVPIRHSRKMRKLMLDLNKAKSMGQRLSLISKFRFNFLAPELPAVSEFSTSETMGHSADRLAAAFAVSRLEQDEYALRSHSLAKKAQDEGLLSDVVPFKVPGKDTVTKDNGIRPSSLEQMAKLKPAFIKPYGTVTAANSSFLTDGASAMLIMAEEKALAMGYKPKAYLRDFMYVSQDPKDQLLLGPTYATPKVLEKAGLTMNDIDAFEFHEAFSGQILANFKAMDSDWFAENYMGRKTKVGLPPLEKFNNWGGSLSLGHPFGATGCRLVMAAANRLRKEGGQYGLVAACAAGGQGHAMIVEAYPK
# Sequence of UniProt Q96SL8 (Q96SL8 whole entry, looked up): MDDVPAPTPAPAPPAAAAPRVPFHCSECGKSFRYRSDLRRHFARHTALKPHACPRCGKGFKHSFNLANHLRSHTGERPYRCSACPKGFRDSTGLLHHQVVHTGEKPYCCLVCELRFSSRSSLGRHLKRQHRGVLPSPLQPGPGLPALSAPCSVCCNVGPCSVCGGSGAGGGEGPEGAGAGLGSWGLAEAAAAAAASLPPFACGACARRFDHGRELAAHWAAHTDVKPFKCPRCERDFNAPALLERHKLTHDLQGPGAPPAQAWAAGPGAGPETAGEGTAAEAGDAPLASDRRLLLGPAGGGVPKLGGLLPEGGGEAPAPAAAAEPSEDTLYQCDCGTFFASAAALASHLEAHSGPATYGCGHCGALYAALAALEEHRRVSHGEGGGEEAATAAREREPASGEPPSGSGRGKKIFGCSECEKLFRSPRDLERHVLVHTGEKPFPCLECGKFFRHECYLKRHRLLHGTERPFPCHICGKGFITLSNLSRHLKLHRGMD
# Sequence of UniProt Q8N9F7 (Q8N9F7 whole entry, looked up): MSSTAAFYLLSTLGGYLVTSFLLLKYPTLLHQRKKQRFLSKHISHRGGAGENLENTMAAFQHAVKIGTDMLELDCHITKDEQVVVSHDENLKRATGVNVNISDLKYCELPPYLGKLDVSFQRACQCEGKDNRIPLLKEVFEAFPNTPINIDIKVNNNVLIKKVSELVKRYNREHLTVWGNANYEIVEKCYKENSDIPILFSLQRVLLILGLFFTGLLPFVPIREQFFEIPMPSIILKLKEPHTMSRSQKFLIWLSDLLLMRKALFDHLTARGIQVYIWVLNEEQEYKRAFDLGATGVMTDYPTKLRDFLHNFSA
Target,log2 fold change [1],log2 fold change (crizotinib),log2 fold change [2],log2 fold change [3],log2 fold change (duvelisib),log2 fold change (gandotinib),log2 fold change (tozasertib),log2 fold change [4],log2 fold change (doramapimod),log2 fold change (ispinesib)
GLYR1 (UniProt Q49A26),0.033,0.008,-0.125,0.075,-0.179,0.016,-0.18,-0.06,0.117,-0.132
HIST2H2BF isoform 2 (UniProt Q5QNW6),-0.049,-0.095,-0.279,0.38,-0.051,-0.018,0.119,-0.064,0.253,-0.178
HBZ (UniProt P02008),0.017,0.09,0.174,-0.067,0.045,0.084,-0.005,0.014,-0.005,0.21
GLUL (UniProt P15104),-0.07,0.008,-0.267 (active),0.062,0.035,-0.014,-0.014,-0.047,-0.126,0.005
GALNT1 (UniProt Q10472),0.014,-0.012,0.019,-0.013,0.046,0.012,-0.043,0.004,0.026,0.048
HNRNPH2 (UniProt P55795),0.029,-0.171,0.096,-0.023,0.054,0.06,0.113,0.177,-0.024,-0.159
HSPA8 (UniProt P11142),0.003,0.039,-0.048,-0.009,-0.026,0.014,0.01,-0.003,-0.008,0.028
FIZ1 (UniProt Q96SL8),-0.05,0.018,-0.354,0.074,-0.251,0.024,–,0.017,0.044,–
GSTO1 (UniProt P78417),0.047,0,0.013,-0.072,0.064,-0.017,-0.01,0,-0.02,0.036
IFRD1 (UniProt O00458),0.347,0.004,0.37 (active),0.013,0.002,0.104,0.035,-0.003,0,-0.006
FEN1 (UniProt P39748),0.018,-0.488 (active),0.367,-0.018,0.07,-0.162,-0.024,0.177,-0.065,-0.126
GCDH (UniProt Q92947),0.004,0.058,0.112,-0.032,0.098,0.076,-0.107,-0.021,-0.012,0.041
HADHB (UniProt P55084),-0.087,0.109,0.099,-0.023,0.229,0.083,-0.112,0.138,0.167,0.199
GTF2B (UniProt Q00403),-0.007,-0.044,0.115,0.001,0.121,-0.146,0.102,0.127,-0.044,-0.091
FNTB (UniProt P49356),0.104,0.054,-0.035,-0.137,0.085,0.169,-0.012,-0.043,-0.012,0.109
GLS isoform 3 (UniProt O94925),0.038,0.021,0.256,-0.007,0.077,-0.264,0.014,0.064,0.023,0.219
GAPVD1 isoform 6 (UniProt Q14C86),-0.012,-0.145,0.017,0.075,-0.058,-0.081,0.061,0.147,0.038,-0.133
GTF2A1 (UniProt P52655),0.061,0.074,0.061,-0.065,0.082,0.07,-0.027,-0.066,-0.107,0.24
HIP1 (UniProt O00291),0.054,-0.131,0.035,-0.002,0.085,0.029,-0.086,0.027,0,-0.033
GSTM4 (UniProt Q03013),-0.181,-0.006,0.004,0.054,0.101,-0.028,-0.068,0.035,-0.037,-0.012
FANCI (UniProt Q9NVI1),-0.074,-0.138,0.139,0,0.031,-0.14,0.029,0.038,-0.021,-0.071
GNL1 (UniProt P36915),0.051,-0.014,0.162,-0.011,0.013,0.028,-0.014,0.052,-0.019,0.087
GDPD1 (UniProt Q8N9F7),0.086,0.035,0.074,-0.057,0.023,0.012,0.043,-0.033,0.078,0.353 (active)
GABPA (UniProt Q06546),0.059,-0.028,0.126,0.012,0.089,-0.029,0.025,0.068,-0.018,-0.099
GNG5 (UniProt P63218),0.014,0.094,0.207,-0.13,0.134,0.055,0.063,-0.071,0.008,0.216
GALK1 isoform 2 (UniProt P51570),-0.1,-0.041,0.037,-0.088,-0.021,-0.087,-0.013,0.056,0.012,0.078
HDDC2 (UniProt Q7Z4H3),0.044,-0.058,0.106,-0.103,0.04,0.032,0.026,0.024,0.031,0.228
